p53 reactivation = qHTS assay for re-activators of p53 using a Luc reporter; Potency, µM (highest dose often 92.2 µM), without a hit: at the highest dose activity change, positive = activation, usual class: activators; H1299 p53-A138V BP100-luciferase reporter, luminescence, 24 h; 0.063% of 320,000 active; further: potency means the concentration at half of the fitted maximal effect; % of control where 0% means no effect; nearly all actives have a fitted effect of over 45% in size
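p53-null H1299 cells stably carrying temperature-sensitive p53-A138V and a BP100-luciferase reporter were pinned with compounds (4-point, 1:5 series) and held 24 hrs at 37 deg C. Luminescence was read 10 min after detection reagent.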
PINK1 modulator = A Quantitative High throughput Screen to Identify Chemical Modulators of PINK1 Expression; 0.2% of 410,000 active; Potency, µM (titrated, usually from 76.6 µM), without a hit: at the top dose activation (PINK1 increase), most hits filed as activators; PINK1 immunofluorescence, high-content cytometry, 24 h; active means well fitted activation curve with a large enough effect; inconclusive means small, poorly fitted or top-dose-only effect; cell line not stated here; further: potency means the concentration at half of the fitted maximal effect; % of control where 0% means no effect; nearly all actives have a fitted effect of over 65% in size
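Readout is PINK1 immunofluorescence, quantified alongside mitochondrial, cell and nuclear markers by laser-scanning microplate cytometry. Cells from a stable line were exposed to compound titrations (5 concentrations) for 24 hours, with CCCP controls.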
Epigenetic reg = Quantitative High-Throughput Screen for Regulators of Epigenetic Control; murine LDR cells, GFP reporter derepression, 30 h; Potency, µM (doses to about 53.9 µM), without a hit: top-dose GFP activation, hits mostly activators; 0.2% of 280,000 active; further: potency means the concentration at half of the fitted maximal effect; % of control where 0% means no effect; nearly all actives have a fitted effect of over 60% in size
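Reporter derepression read as number of fluorescent GFP-positive objects, 20-120 um in size, counted by laser-scanning cytometer. Mouse LDR line with an epigenetically silenced CMV-GFP locus; compound incubation 30 h, 37 C.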
miR-21 act = qHTS Assay for Modulators of miRNAs and/orActivators of miR-21; AID 2288, 2010; HeLa miR-21 FLuc reporter, luciferase, 48 h; Potency, µM (series often up to 38.3 µM), inactives show at the highest dose activity change, positive = activation, hits mostly activators; 340,000 tested, under 10 active;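 further: % of control where 0% means no effect; miR-21 action dims this reporter so a rising signal means less miR-21 action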
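HeLa cells endogenously expressing miR-21, stably carrying CMV-driven firefly luciferase with a downstream miR-21 binding site, 2000 cells/well. Titrations up to approximately 40 uM, 48 hours; luciferase luminescence read.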
IL2 activator = qHTS of IL-2 Activators | IL-2 activation reporter assay, cell-based qHTS; stimulated with anti-CD3/CD4/CD28 beads; in transgenic mouse T cells | activation, % (series mostly up to about 46 µM) | 0.065% of 360,000 active | AID 652025, 2013; in the data active means activation above about 50%; inconclusive means mostly about 30% to 49%; further: 0% is about no effect
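First, unstimulated transgenic mouse T cells were exposed to compound for 60 min. Next, anti-CD3/anti-CD4-coated beads with anti-CD28 were added. Finally, after 18 h at 37 degrees C, EGFP and DsRed were imaged.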
uPA generation = qHTS for Inhibitors of Cell Surface uPA Generation. Potency, µM (top dose mostly 38.3 µM), for the others: at the highest dose activity change, negative = inhibition, actives largely listed as inhibitors. 0.31% of 330,000 active. cell surface uPA generation assay, qHTS; active means well fitted inhibition curve with a large enough effect; inconclusive means small, poorly fitted or top-dose-only effect; inactive means no such curve, though single readings can be large or run the other way; tested in mouse RAW 264.7 cells; further: potency means the concentration at half of the fitted maximal effect; on the % scale 0 is the no-effect control and ±100 the full control effect; nearly all actives have a fitted effect of over 55% in size
* hit, by the source's call; ? = inconclusive; · = no result shown; [ ] = another dose, or the depositor's remark. Shown are actives, neighbours in structure and some others; about 0.62% of the full set was active somewhere. Unless noted, the call rests on the fitted dose curve; in most records, active means well fitted curve in the direction sought with a large enough effect; inconclusive means small, poorly fitted or top-dose-only effect, or another doubt; inactive means no such curve, though single readings can be large; an effect the other way counts as inactive or inconclusive.

SMILES	p53 reactivation	PINK1 modulator	Epigenetic reg	miR-21 act	IL2 activator	uPA generation
COc1ccc(CCn2c(=N)c(S(=O)(=O)c3ccc(Cl)cc3)cc3c(=O)n4ccccc4nc32)cc1	-3.1%	?	·	1.6%	80.5*	-0.5%
COc1cc2c(NC3CCN(C)CC3)nc(N3CCCCC3)nc2cc1OCCCN(C)C	·	-1.2%	·	·	·	·
CCCSc1nnc(NC(=O)Nc2ccccc2)s1	?	44.7µM*	0.0%	-48.8%	0.9	-1.6%
CCC(C)Sc1ccc(-c2nc3cc(C)ccn3c2NC2CCCCC2)cc1 (stereo not drawn)	?	14.1µM*	·	·	-3.2	-17.1%
CCN(Cc1ccccc1)S(=O)(=O)c1ccc(S(=O)(=O)N(Cc2ccccn2)Cc2ccco2)cc1	-2.1%	11.2µM*	0.0%	-0.6%	0.4	2.1%
COC(=O)C1CCN(C(=O)c2oc3c(Cl)cc(C)cc3c2C)CC1	15.8µM*	0.7%	·	-53.3%	0.8	0.3%
CC1(S(=O)(=O)O)CC(=O)c2ccccc2C1=O (stereo not drawn)	-8.9%	?	·	?	13.2	7.94µM*
Cc1cnc(C)c(-c2ccc(F)c3c2OC(CNC(=O)/C=C/c2cccs2)C3)n1 (stereo not drawn)	·	2.7%	·	·	·	·
O=C(Nc1ccc2c(c1)OCCO2)c1c(F)cccc1F	22.4µM*	-2.0%[38.3 µM]	-2.1%	-45.8%	0.0	?
COc1ccc(-n2c(=O)c(CCC(=O)N3CCN(c4cccc(OC)c4)CC3)nc3ccccc32)cc1	·	0.2%	·	·	-3.0	·
O=c1oc2ccc(Cl)cc2nc1/C=C(\O)c1ccco1	20.5%	0.7%	?	-8.8%	-2.3	?
COC(=O)[C@@H]1CCCN1C(=O)c1cnn(-c2nccc(-c3cc(C)sc3C)n2)c1C1CC1	·	-0.6%	·	·	·	·
O=C(NCCCn1ccnc1)c1ccc2ccccc2c1	-3.5%	0.1%	·	-4.6%	-1.4	10.4%
CCCSc1nnc(NC(=O)Nc2ccc(C)cc2)s1	2.1%	2.6%	-1.0%	-15.8%	0.9	-3.8%
CC(C)C/C(O)=C/c1nc2cc(Cl)ccc2oc1=O	-1.5%	-0.8%	-0.9%	2.9%	-2.8	1.41µM*
N#C/C(=C(/O)c1ccc(F)cc1)c1nc2ccccc2s1	2.7%	15.8µM*	3.9%	-28.9%	-0.3	-6.4%
C/C(=N\Nc1nc(C)cc(-c2ccccc2)n1)c1ccc(O)cc1	·	2.3%	·	13.2%	0.3	10µM*
CC(C)C(NS(C)(=O)=O)c1nnc2n1CCN(Cc1ccc3cccnc3c1)CC2 (stereo not drawn)	·	1.3%	·	·	·	·
COc1ccc(-c2nnc(SCc3ccccn3)n2C)cc1	28.4%	0.0%	2.1%	-39.4%	-0.3	-1.5%
O=C1C(=O)c2ccccc2C(O)=C1CCCCl	-11.1%	-5.4%	-0.4%	29.7%	-3.3	11.2µM*
c1csc(-c2nnc(NC3CCCCC3)c3ccccc23)c1	20.0%	31.6µM*	4.4%	-0.6%	0.6	-3.7%
O=C(Nc1ccc2c(c1)OCCO2)c1ccco1	?	11.2µM*	-2.1%	-30.8%	-1.2	-25.2%
COc1ccc(C2=NNC(=Nc3cc(S(=O)(=O)N(C)C)ccc3C)SC2)c(OC)c1	-2.8%	2.82µM*	-3.1%	27.9%	-0.7	?
CCOc1ccc(NC(=O)/C=C/c2ccccc2)c([N+](=O)[O-])c1	?	?	?	-32.3%	3.1	-7.2%
O=C(COC(=O)C1(c2ccc(F)cc2)CCCC1)NCc1ccc2c(c1)OCO2	-14.6%	-0.3%	0.0%	15.1%	3.1	8.2%
SMILES	p53 reactivation	PINK1 modulator	Epigenetic reg	miR-21 act	IL2 activator	uPA generation
O=C(Nc1ccc(NC(=O)c2ccccn2)cc1)C(=O)Nc1ccc2c(c1)OCCO2	-8.1%	4.1%	1.1%	-8.8%	-1.0	-3.1%
O=C(/C=C/c1cccc([N+](=O)[O-])c1)c1ccc([N+](=O)[O-])o1	·	-2.2%	·	·	-0.5	?
O=C(NCCc1nnc2n1CCN(CC1CC=CCC1)CC2)c1ccc(F)cc1 (stereo not drawn)	·	-0.6%	·	·	·	·
COc1ccc(NC(=O)c2cccc(NC(=O)C(C)C)c2)c([N+](=O)[O-])c1	?	14.7%	-1.0%	-36.9%	-2.5	-5.8%
O=C(Nc1cccc(NC(=O)c2ccco2)c1)c1ccc2c(c1)OCCO2	-0.4%	3.5%	-3.3%	-27.5%	-1.4	-4.4%
O=C1CC(N(CCc2ccccc2)C(=S)Nc2ccccc2)C(=O)N1c1ccc(F)cc1 (stereo not drawn)	-0.4%	?	0.1%	9.0%	-0.1	?
CCn1c(-c2ccccc2F)nc2cc(NC(C)=O)cc(C(=O)NCC3CCOCC3)c21	·	0.1%	·	·	·	·
COc1cc2cc(C(=O)N3CCOCC3)cc(-c3ccc(C)cc3)c2cc1OC	-3.0%	0.4%	·	6.5%	-3.0	4.47µM*
COc1ccc(CCn2c(=N)c(S(=O)(=O)c3ccccc3)cc3c(=O)n4ccccc4nc32)cc1	28.6%	1.3%	·	-3.9%	10.8	10.8%
CN(C)c1ccc(/C=C2\SC(=S)N(Nc3ncc(C(F)(F)F)cc3Cl)C2=O)cc1	8.1%	17.8µM*	14.1µM*	0.0%	19.6	·
CC(=O)Oc1ccc(C(=O)Nc2ccc(C3(C#N)CCCC3)cc2)cc1	-2.5%	-0.1%	·	-37.0%	0.0	10µM*
C/C(=N\Nc1nc(C)cc(-c2ccccc2)n1)c1cccc(N)c1	-3.2%	0.7%	·	11.8%	1.0	10µM*
O=C(/C=C/c1ccc2c(c1)OCO2)c1ccccn1	31.6µM*	17.9%	1.1%	-33.9%	-2.6	-8.7%
Cc1cc(-c2ccnc(-n3ncc(C(=O)N(C)CC(O)c4ccccc4)c3C)n2)c(C)s1 (stereo not drawn)	·	-1.3%	·	·	·	·
CCC1CN(CC(=O)NC(C)CO)Cc2cc(OC)ccc2O1 (stereo not drawn)	·	-1.1%	·	·	·	·
COc1ccc2nc(SCC(=O)NC(C)C)[nH]c2c1	4.4%	-0.3%	0.0%	-12.4%	0.2	1.1%
Cc1ccc2cc(CN(Cc3ccco3)C(=S)NCC3CCCO3)c(=O)[nH]c2c1 (stereo not drawn)	-3.2%	2.7%	0.0%	-1.1%	-1.5	-0.6%
Cc1ccc(N(C(=O)c2nsc(Cl)c2Cl)C(C(=O)NC2CCCC2)c2ccc(O)cc2)cc1C (stereo not drawn)	9.1%	3.0%	-0.9%	-8.7%	-5.0	12.7%
Cc1cc(N2CCN(c3ccc(C(F)(F)F)cc3[N+](=O)[O-])CC2)c2ccccc2n1	-103.2%	23.2%	·	4.1%	-0.9	14.1µM*
O=C1CC(N(CCc2ccccc2)C(=S)Nc2ccccc2)C(=O)N1c1ccccc1 (stereo not drawn)	10.5%	25.1µM*	1.0%	25.4%	-0.7	-10.4%

Screening data (PubChem BioAssay)
